The values that follow come from PubChem BioAssay AID1571 (National Center for Advancing Translational Sciences (NCATS), 2009).

Inconclusive results are not listed. A call without a number means that no potency is given here. Activity calls are given as the source filed them. The call rests on the fitted dose curve; in most records, active means well fitted curve in the direction sought with a large enough effect; inconclusive means small, poorly fitted or top-dose-only effect, or effect the other way; inactive means flat fitted curve, though single readings scatter.

The nature of the assay: Total Fluorescence Confirmation Counterscreen for Inhibitors of the Interaction of Thyroid Hormone Receptor and Steroid Receptor Coregulator 2, Fluorescein Fluoroprobe. The gist of the method:
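Human TRbeta ligand-binding domain (0.6 uM) with 20 nM fluorescein-labelled SRC2 peptide, 1 uM T3, 5% DMSO, Tris pH not given; 5 hr ambient incubation. Total fluorescence (S + 2P, parallel plus perpendicular channels) flags fluorescent or light-absorbing compounds; % activity per concentration.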
Background: A counterscreen serves to expose hits that act by an unwanted route or on another target.

Take `C=CCSc1nnc2n(-c3ccccc3OC)c(=O)c3c4c(sc3n12)CCC4`: the Potency entry was “inactive”. In the case of `CCN(C(=O)C1CCCN(c2ncnc3onc(-c4ccc(F)cc4)c23)C1)c1ccccc1` (configuration not stated), the Potency result is “inactive”.
